From PubChem BioAssay (NCATS)
Inconclusive results are not listed. Active and inactive are the calls of the source. Calls come from the whole dose curve; as a rule, active = well fitted inhibition curve with a large enough effect; inconclusive = small, poorly fitted or top-dose-only effect; inactive = flat fitted curve, though single readings scatter.

Legend:
Test in all cases: qHTS profiling for inhibitors of Plasmodium falciparum proliferation (AID 504749); note: nearly all actives have a fitted effect of over 60% in size
Details in all cases: P. falciparum in erythrocytes, SYBR Green DNA, 72 h; series mostly up to 28.7 µM
CP256 = system: CP256
In short: (§1)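 SYBR Green fluorescence of parasite DNA, read after lysis and overnight dark incubation, measured growth over 72 h in erythrocyte culture at 0.3% parasitemia and 2.5% hematocrit. Data normalised to DMSO and 0.29 uM artemisinin, with plate-drift correction.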

CP260 = system: CP260
In short: as §1

CP262 = system: CP262
In short: as §1

CP265 = system: CP265
In short: as §1

CP266 = system: CP266
In short: as §1

CP268 = system: CP268
In short: as §1

CP269 = system: CP269
In short: as §1

CP286 = system: CP286
In short: as §1

CP291 = system: CP291
In short: as §1

CP297 = system: CP297
In short: as §1

Measured: Potency

Cc1ccccn1
inactive: all assays above

CCOc1ccc(S(=O)(=O)O)c2cccnc12
inactive: all assays above

O=P(O)(O)OP(=O)(O)OP(=O)(O)O
inactive: all assays above

Nc1nc(=O)n([C@@H]2CS[C@H](CO)O2)cc1F
inactive: all assays above

NC(=O)[C@@H]1CCCN1C(=O)[C@H](Cc1cnc[nH]1)NC(=O)[C@@H]1CCC(=O)N1
inactive: all assays above

COc1ccc(/C=N/NC(=O)c2ccncc2)c(C(=O)O)c1OC
inactive: all assays above

O=C(O)CCC/C=C\C[C@@H]1[C@@H](/C=C/[C@@H](O)COc2cccc(C(F)(F)F)c2)[C@H](O)C[C@@H]1O
inactive: all assays above

Cc1ccc(S(=O)(=O)NCl)cc1
inactive: all assays above

Cc1cc2nc3c(=O)[nH]c(=O)nc-3n(C[C@H](O)[C@H](O)[C@H](O)COP(=O)(O)OP(=O)(O)OC[C@H]3O[C@@H](n4cnc5c(N)ncnc54)[C@H](O)[C@@H]3O)c2cc1C
inactive: all assays above

NC(N)=O
inactive: all assays above

CO
inactive: all assays above

O=C(OCc1ccccc1)c1ccc(O)cc1
inactive: all assays above

CCCCCCCCCCCCCCCCCC(=O)OC[C@@H](O)[C@H]1OC[C@H](O)[C@H]1O
inactive: all assays above

CCOC(=O)c1cc(-c2ccccc2)nc2ccc(C)cc12
inactive: all assays above

CC(C)CCC[C@@H](C)[C@H]1CC[C@H]2[C@@H]3CC[C@@H]4C[C@H](O)CC[C@]4(C)[C@H]3CC[C@]12C
inactive: all assays above

Cc1c(Cl)cccc1Nc1ncccc1C(=O)O
inactive: all assays above

CCN(CC)CCOc1ccccc1OC
inactive: all assays above

CC(CC=O)CCCC(C)(C)O (stereo not given)
inactive: all assays above

NCC[C@H](O)C(=O)N[C@@H]1C[C@H](N)[C@@H](O[C@H]2O[C@H](CN)CC[C@H]2N)[C@H](O)[C@H]1O[C@H]1O[C@H](CO)[C@@H](O)[C@H](N)[C@H]1O
inactive: all assays above

CCN(CC)C(=S)S
inactive: all assays above

C[C@H](O)CN(C)C
inactive: all assays above

OCC1(CO)COC(C(Cl)(Cl)Cl)OC1
inactive: all assays above

CNC(=O)OCc1cccc(COC(=O)NC)n1
inactive: all assays above

COc1ccc(-c2noc(CC(=O)O)c2-c2ccc(OC)cc2)cc1
inactive: all assays above

O=C(O)CCC(=O)c1ccc(-c2ccccc2)cc1
inactive: all assays above

O=C(NCCNCC(O)COc1ccc(O)cc1)N1CCOCC1 (stereo not given)
inactive: all assays above

O=C1c2ccccc2C(=O)C1c1ccc(Cl)cc1
inactive: all assays above

NCC[C@H](O)C(=O)N[C@@H]1C[C@H](N)[C@@H](O[C@H]2O[C@H](CN)[C@@H](O)[C@H](O)[C@H]2O)[C@H](O)[C@H]1O[C@H]1O[C@H](CO)[C@@H](O)[C@H](N)[C@H]1O
inactive: all assays above

C=C(C)C1CC=C(C)CC1 (stereo not given)
inactive: all assays above
